CBX7 inh: CBX7 chromodomain binding inhibitors, primary screen, biochemical, AlphaScreen; Chromobox protein homolog 7 (Homo sapiens), O95931; AID 1224903, 2016; normalised signal (fraction of DMSO) (no concentration beside the values); AlphaScreen His6-CBX7 / biotin-H3K27me3 peptide binding; active compounds read low; hit rate 1.1% among 66,000; in the data active = normalised signal below about 0.5
Target sequence (O95931 whole entry, looked up): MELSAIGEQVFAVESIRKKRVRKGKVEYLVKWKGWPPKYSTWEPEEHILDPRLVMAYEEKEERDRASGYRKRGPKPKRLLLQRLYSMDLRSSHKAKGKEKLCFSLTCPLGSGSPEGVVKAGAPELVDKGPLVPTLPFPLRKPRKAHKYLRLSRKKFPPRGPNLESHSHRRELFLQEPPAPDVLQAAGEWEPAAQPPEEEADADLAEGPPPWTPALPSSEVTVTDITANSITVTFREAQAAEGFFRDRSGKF
An asterisk follows results filed as active. Shown is part of a subset that was picked to be rich in hits.

SMILES	CBX7 inh
CCN(CC)C(=O)Cn1cnc2sc(C(=O)N(C)Cc3ccccc3)c(C)c2c1=O	0.992
Cc1cc(Cl)ccc1OC(C)c1nc(-c2ccc(OCC(N)=O)cc2)no1 (centres undefined)	0.966
COc1cc(CNc2ccc3[nH]c(=O)[nH]c3c2)cc(Cl)c1OCc1cccs1	0.75
CCCn1cnc2cc(NCc3ccccn3)ccc21	0.349*
CN(C(=O)c1nn2c(c1Cl)NC(c1cccs1)CC2C(F)(F)F)C1CCCCC1 (centres undefined)	1
Cc1ccccc1-c1nc(CS(=O)(=O)CC(=O)N2CCC(Cc3ccccc3)CC2)c(C)o1	0.489*
Fc1ccc(-c2[nH]c(-c3c[nH]c4ccc(Br)cc34)nc2-c2ccccc2)cc1	0.455*
Cn1c2ccccc2c2c(C(=O)NCc3cccnc3)cn(C3CCCC3)c(=O)c21	0.879
Cc1ccc(Cn2cc(CCC(=O)NCc3ccccc3)c3ccccc32)cc1	0.945
CCc1nnc(NC(=O)c2ccc(S(=O)(=O)N3CCCCC3CC)cc2)o1 (centres undefined)	0.59
NS(=O)(=O)c1ccc(Nc2nnc(-c3ccc(O)cc3)c3ccccc23)cc1	0.851
COc1ccc(S(=O)(=O)N2CC=C(C(=O)NCCc3ccccc3)CC2)cc1	1
C=CCN1N=C(NC(=O)c2ccc(Br)cc2)SC(C)=C1c1ccc(Cl)cc1	0.924
O=C(Nc1nnc(-c2ccc(Cl)cc2Cl)s1)c1ccc(S(=O)(=O)N2CCCC2)cc1	1.05
COc1ccc(Cc2noc(-c3cc(-c4ccc(F)cc4)nc4ccccc34)n2)cc1	1.34
Cc1ccn2c(-c3csc(Nc4ccccc4)n3)c(C)nc2c1	0.845
CCN1CCCc2cc(CN(C(=O)Nc3ccc(C)c(C)c3)C3CCCC3)ccc21	0.438*
COc1cc(-n2c(C)nc3cc(C(=O)NCc4cccnc4)ccc32)cc(OC)c1OC	1.06
COc1ccc(-c2noc(N(C)CC(=O)Nc3ccccn3)n2)cc1	1
CC(C)(C)c1ccc2c(c1)N(CC(=O)NCc1cccs1)C(=O)CO2	0.189*
CCn1cc(C(=O)Nc2cccc(NC(C)=O)c2)c(=O)c2ccc(C)nc21	1.03
CCC(=O)Nc1nc(C)c(-c2csc(Nc3cc(OC)ccc3OC)n2)s1	0.496*
Brc1ccc(-c2noc(-c3cccs3)n2)cc1	1.14
O=C(CCc1nc(-c2ccccc2F)no1)N1CCN(c2ncccn2)CC1	0.867
COc1ccc(-c2nc3ccccc3o2)cc1NC(=O)c1ccc(OCc2ccccc2)cc1	0.986
SMILES	CBX7 inh
CC(C)OCc1ccc(O)c2ncccc12	0.00412*
Brc1ccc(CNc2ccc3c(c2)ncn3-c2ccccc2)cc1	0.24*
Oc1ccc(Nc2nc(-c3ccccc3Cl)nc3ccccc23)cc1	0.795
O=C(Nc1sc2c(c1C(=O)N1CCCCCC1)CCC2)c1ccccc1F	1.02
O=C(Nc1nc(-c2cc3ccccc3o2)cs1)c1cc2ccccc2oc1=O	0.799
Cc1nc2ccc(S(=O)(=O)N(C)CC(=O)Nc3ccc(F)cc3F)cc2s1	1.26
CC(C)CCNC(=O)CCn1c(=O)[nH]c2ccsc2c1=O	1.08
O=C(Nc1cccc(Cl)c1)c1cnc(N2CCN(c3ncccn3)CC2)c2ccccc12	1.25
Cc1cccc(-c2nnc(NC(=O)c3ccc(Cl)cc3)o2)c1	0.86
O=C(CN1N=C(c2ccccc2)CCC1=O)NCCCN1CCN(Cc2ccccc2)CC1	1.09
COc1ccc(NC(=O)Cn2cnc3scc(-c4ccccc4)c3c2=O)cc1OC	0.923
CCCCC(=O)Nc1ccccc1-c1nc2ccccc2[nH]c1=O	1.1
Cc1ccc(-c2[nH]c(-c3c[nH]c4ccccc34)nc2-c2ccccc2)cc1	0.377*
COc1ccc(-c2nn(C)c3sc(C(=O)NC4CCCCC4)cc23)cc1OC	0.974
COc1ccc(CN(C)CCc2ccccn2)cc1OCc1ccccc1	0.721
CCCN1Cc2cccc(C(=O)Nc3ccc(Br)cc3F)c2C1=O	1.04
Cc1[nH]c2ccc(OC(F)(F)F)cc2c1CCNC(=O)Cc1ccc(Cl)cc1	0.591
CC(C)c1ccc(CNc2ccc3c(c2)ncn3C)cc1	0.833
CCC1CCCCN1C(=O)c1cc(-c2ccc(F)cc2)on1 (centres undefined)	1.07
CCOc1ccc(NC(=O)Cn2ncc3c2-c2ccccc2OC3)cc1	1.01
COCCNC(=O)C1CC(=O)N(c2ccc(OC)cc2)C1 (centres undefined)	0.969
CCN(CC)CCN1C(=O)Cn2c3c(c4cccc1c42)CCC3	1.13
COc1ccc(C(=O)Nc2nnc(-c3ccccc3)o2)cc1OC	0.605
CC(C)c1ccc(N(C)C(=O)c2cn(-c3ccc(F)cc3F)c(=O)c3ccccc23)cc1	0.952
COc1ccc(NC(=O)CC2Sc3ccccc3NC2=O)cc1OC (centres undefined)	0.983
SMILES	CBX7 inh
Cc1nc(C)c(-c2csc(Nc3ccccc3)n2)s1	0.481*
CC(=O)Nc1nc(C)c(-c2csc(Nc3cccc(C)c3)n2)s1	0.933
Cc1c(C(=O)Nc2ccc3c(c2)OCO3)sc2ncnc(N3CCc4ccccc4C3)c12	0.801
COCCN(CCOC)S(=O)(=O)c1ccc(C(=O)Nc2nnc(C3CC3)o2)cc1	0.543
Cc1cccn2cc(-c3cccc(NC(=O)Cc4ccccc4)c3)nc12	0.935
Cc1ccc(S(=O)(=O)Nc2cc(Cl)c3oc4c(c3c2)C(=O)CCC4)cc1	0.962
Cc1cccc(N(C)S(=O)(=O)c2ccc3[nH]cc(C(=O)NCCC4=CCCCC4)c(=O)c3c2)c1	0.92
CC(C)(C)c1ccc2c(c1)N(CC(=O)NC1CCCCCCC1)C(=O)CO2	0.729
O=C(CCNC(=O)Cn1ccc2ccccc2c1=O)NCCCCN1CCOCC1	1.02
COc1cc(S(=O)(=O)NCCc2c(C)[nH]c3ccc(Br)cc23)c(C)cc1C	0.587
O=c1nc(-c2ccccc2)c2cc(Br)ccc2[nH]1	0.954
COc1ccc(-c2nnc(NC(=O)c3ccc(S(=O)(=O)N(C)c4ccccc4)cc3)o2)cc1	0.94
CCCCN(C)S(=O)(=O)c1ccc(C(=O)Nc2nc(-c3ccccn3)cs2)cc1	0.0979*
CCCCCCOc1ccc(C(=O)Nc2ccccn2)cc1	1.1
Cc1onc(-c2c(F)cccc2Cl)c1C(=O)NCC1COc2ccccc2O1 (centres undefined)	0.472*
O=C(NCCCn1ccnc1)c1ccc(C#Cc2ccccc2)cc1	0.105*
CCOC(=O)c1ccc(NCc2nc3ccccc3n2Cc2ccccc2F)cc1	0.972
Cc1ccc(CCNC(=O)CN2C(=O)COc3ccc(C(C)(C)C)cc32)cc1	0.821
Cc1nn(-c2ccccc2)c2[nH]c(C(=O)NCc3ccc(F)cc3)cc(=O)c12	0.9
Cc1c(-c2ccccc2)nc2sc3c(c2c1N)CCCCC3	0.994
CCN(CCCNC(=O)c1nn(-c2ccccc2OC)c(=O)c2ccccc12)c1cccc(C)c1	0.481*
CCCCNC(=O)CN1CCN(Cc2ccc(F)cc2)C1=O	1
COCCN(CCOC)S(=O)(=O)c1ccc(C(=O)Nc2nnc(-c3cccc(OC)c3)o2)cc1	0.948
COc1cccc(NC(=O)c2cn(-c3ccc(F)cc3F)c(=O)c3ccccc23)c1	0.945
COC(=O)c1c[nH]n2c(NC3CCCC3)c(-c3cccc(Br)c3)nc12	0.73
